Sampled rows, rich in hits. Any-hit rate of the full collection: about 7.3%.
Luciferase inh = Firefly luciferase inhibition profiling of diverse chemical library using quantitative high-throughput screening; purified P. pyralis luciferase, luminescence, biochemical; Potency, µM (titrated, usually from 115 µM), most hits filed as inhibitors; Luciferin 4-monooxygenase (Photinus pyralis), P08659; AID 1347043, 2019; actives 2.5% (n = 76,000); also: potency is read from the fitted curve at half-maximal effect; nearly all actives have a fitted effect of over 65% in size
Target sequence (P08659 whole entry, looked up): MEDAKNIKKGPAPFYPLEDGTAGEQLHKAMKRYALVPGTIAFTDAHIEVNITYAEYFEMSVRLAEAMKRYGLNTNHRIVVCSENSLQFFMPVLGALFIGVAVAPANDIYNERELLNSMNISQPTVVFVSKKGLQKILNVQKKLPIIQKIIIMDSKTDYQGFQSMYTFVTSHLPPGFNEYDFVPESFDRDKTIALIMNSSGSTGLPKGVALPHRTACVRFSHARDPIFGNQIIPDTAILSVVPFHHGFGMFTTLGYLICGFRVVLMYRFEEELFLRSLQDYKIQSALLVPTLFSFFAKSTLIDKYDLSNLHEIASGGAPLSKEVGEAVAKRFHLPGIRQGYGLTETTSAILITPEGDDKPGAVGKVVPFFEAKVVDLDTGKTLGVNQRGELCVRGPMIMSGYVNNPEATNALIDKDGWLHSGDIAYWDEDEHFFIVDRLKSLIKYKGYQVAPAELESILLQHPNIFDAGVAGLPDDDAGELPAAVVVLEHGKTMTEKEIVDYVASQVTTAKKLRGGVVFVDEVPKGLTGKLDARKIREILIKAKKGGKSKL
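Purified P. pyralis luciferase (10nM final) in 50mM Tris acetate pH 7.5, 10mM Mg acetate, 0.01% Tween-20, 0.05% BSA with 10uM D-luciferin and 10uM ATP. Compounds titrated qHTS. Luminescence imaged on CCD.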
HEK293 tox = Cytotoxic Profiling in HEK 293 Cell Line of Diverse Libraries Using Quantitative High-Throughput Screening; HEK 293 viability, ATP luminescence (CellTiter-Glo), 48-72 h; Potency, µM (top dose mostly 115 µM), for inactives: at the highest dose activity change, negative = cytotoxicity, actives largely listed as inhibitors; actives 6.6% (n = 94,000); also: potency is read from the fitted curve at half-maximal effect; nearly all actives have a fitted effect of over 60% in size
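Cells seeded first (HEK 293, 250 cells/well), then compound added by pintool. Incubation ran 48 or 72 hr at 37 degree Celsius. CellTiter-Glo was added and luminescence imaged after 10 min at room temperature.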
SNCA expr inh = Primary qHTS assay for inhibitors of alpha-synuclein gene (SNCA) expression; HEK-293 SNCA-luciferase knock-in, luminescence, 24 h; Potency, µM (series often up to 57.2 µM), without a hit: top-dose activity change, negative = inhibition, hits mostly inhibitors; actives 0.17% (n = 140,000);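 also: potency is read from the fitted curve at half-maximal effect; plate controls were DMSO cells for no effect and cell-free wells for full effect; nearly all actives have a fitted effect of over 45% in size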
3T3 cytotox = Cytotoxic Profiling in NIH 3T3 Cell Line of Diverse Libraries Using Quantitative High-Throughput Screening. AID 1345082, 2018. NIH 3T3 viability, CellTiter-Glo ATP luminescence, 48-72 h. Potency, µM (doses to about 96.7 µM), inactives show top-dose activity change, negative = cytotoxicity, hits mostly inhibitors. actives 4.3% (n = 94,000); also: potency is read from the fitted curve at half-maximal effect; nearly all actives have a fitted effect of over 55% in size
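Cytotoxicity is measured as loss of cellular ATP: NIH 3T3 cells (400/well) are exposed to compound for 48 or 72 hr at 37 °C, then CellTiter-Glo luminescence is imaged after 10 min at room temperature.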
HEK293 viab = GF-AFC viability counterscreen for inhibitors of alpha-synuclein gene (SNCA) expression | actives 0.12% (n = 150,000) | Potency, µM (doses to about 57.1 µM), for inactives: at the top dose activity change, negative = cytotoxicity, most hits filed as cytotoxic | AID 1671193, 2021 | HEK-293-SNCA-luc viability, GF-AFC fluorescence, 24 h;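 also: potency is read from the fitted curve at half-maximal effect; 0% = DMSO-treated cells and -100% = medium-only wells without cells; nearly all actives have a fitted effect of over 30% in size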
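Cytotoxicity counterscreen: after 24 h compound treatment of genome-edited SNCA-luciferase HEK-293 cells, live-cell protease substrate GF-AFC read by fluorescence after 30 min; activity scaled between DMSO (0%) and medium-only (-100%), curves Hill-fitted.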
IP6K1 inh = Primary qHTS assay for small molecule inhibitors of Inositol hexaphosphate kinase 1 (IP6K1); actives 0.81% (n = 140,000); AID 1645851, 2021; activity change, % (series mostly up to about 58 µM); Inositol hexakisphosphate kinase 1 (Homo sapiens), Q92551; IP6K1 kinase, ADP-Glo luminescence, 2 h; active compounds read low; in the data active = activity change below about -25%
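ADP-Glo luminescence measures ADP made by human IP6K1 during a 2 h RT reaction with ATP/IP6 (mix at 1.3 mM/130 uM); top library doses 57.5 and 19.1 uM final.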
Starred values were filed as active, the others as inactive; i = inactive; ? = inconclusive; · = not tested or not shown; [ ] = dose if it differs, or a comment. Unless noted, calls follow the shape of the dose curve; as a rule, active = well fitted curve in the direction sought with a large enough effect; inconclusive = small, poorly fitted or top-dose-only effect, or another doubt; inactive = no such curve, though single readings can be large; an effect the other way counts as inactive or inconclusive. Unless noted, % is scaled to controls: 0 for no effect and ±100 for the full control effect.

SMILES	Luciferase inh	HEK293 tox	SNCA expr inh	3T3 cytotox	HEK293 viab	IP6K1 inh
CN(C)CCNC(=O)c1nc2nc(-c3ccccc3)c(Cl)cc2n1C	i	-24%[172 µM]	32%[87.6 µM]	?	1%[87.6 µM]	12
COCCNC(=O)CCc1c(C)nn(-c2ccc(F)cc2)c1Oc1ccc(F)cc1F	i	?	10%	25µM*	-5%	0
COc1ccc(-c2cnc3[nH]cc(CC(=O)N(C)C)c3c2)cc1	22µM*	?	46%[87.6 µM]	13µM*	6%[87.6 µM]	-20
COc1ccc2[nH]c3c(c2c1)CCNC31CCN(S(=O)(=O)c2cccnc2)CC1	i	25µM*	19%	?	-6%[12.5 µM]	-4
CC(=O)Oc1cccc(O)c1	·	·	-47%[25.6 µM]	·	-16%[23.9 µM]	35
O=C(Nc1ccc(F)cc1)c1cccn2cncc12	45µM*	?	-20%[87.6 µM]	-27%[138 µM]	-1%[87.6 µM]	3
COc1ccc(F)cc1-c1ccc(CN2CCCCC2C(=O)NCc2ccc3c(c2)OCO3)cc1 (configuration not stated)	·	?	·	?	·	-15
OCc1cccc(-c2ccc3ncc(Nc4ccnc(N5CCOCC5)c4)n3n2)c1	?	100µM*	-14%[87.6 µM]	?	-11%[87.6 µM]	3
CCc1ccc(NC(=O)c2ccc3c(c2)N(CC)C2CCCCCN2C3=O)cc1 (configuration not stated)	?	18µM*	?	28µM*	-11%[12.5 µM]	-8
CC1(C)OC(=O)CC(O)C2(C)C1CC(=O)C1(C)C2C(O)CC2(C)C(c3ccoc3)OC(=O)C3OC321 (configuration not stated)	·	·	·	·	-9%[23.9 µM]	3
Cc1ncccc1C(=O)N1CC(N(CC(C)C)C2CCN(C)CC2)C1	·	-18%	4%	-18%	18%	-13
Cc1cccc(CN2CCn3c(nnc3[C@@H]3C[C@@H](O)CN3Cc3cccnc3)C2)c1	i	i	7%	1%	-10%[12.5 µM]	-7
O=C(NCC1CCCCC1)C1CCN(c2ccnc3ccnn23)CC1	·	?	2%[87.6 µM]	?	2%[87.6 µM]	24
CCNC(=O)N1CCCC(c2noc(COc3ccccc3F)n2)C1 (configuration not stated)	35µM*	-4%	2%	-17%	-23%	0
COCc1ncc(CN2CCC(Cc3nncn3-c3ccccc3)CC2)cn1	i	-4%	?	-1%	-10%	48
Cc1ccc(CN[C@@H]2CO[C@H](CNC(=O)Nc3ccccc3)[C@H]2O)cc1	i	-7%[172 µM]	-5%[87.6 µM]	0%[138 µM]	-2%[87.6 µM]	16
O=c1c2nc(-c3cccnc3)ccc2ncn1-c1ccc(F)cc1F	i	71µM*	3%[87.6 µM]	?	-18%[87.6 µM]	21
O=C(CCC1CCCN(Cc2cccn2-c2nccs2)C1)Nc1ccccc1F (configuration not stated)	i	-28%	30%	-24%	0%	-4
Cc1cc(=O)n(CC(=O)Nc2ccc(F)cc2)c(N2CCN(c3ccccc3)CC2)n1	i	?	1%	?	0%	14
COC(=O)N(C)Cc1cccc(N2CCN(Cc3c(Cl)ccc(Cl)c3Cl)CC2)c1F	·	?	·	-32%	·	13
CCn1cc(S(=O)(=O)N2CCC(F)(c3nc(-c4ccncc4)no3)CC2)cn1	·	45µM*	-4%	?	-1%	26
COc1cccc(-c2ccc(C(=O)N3CCC(C(=O)N4CCC(C#N)CC4)CC3)cc2)c1	·	?	-23%	?	-1%[12.5 µM]	-5
COc1ccc(-c2noc(CSc3nc4ccccc4[nH]3)n2)cc1	·	·	10%	·	?	-11
Cc1ccc(CN2CCC(CN(C)C(=O)c3ccc(C4CCCN4)s3)CC2)o1 (configuration not stated)	i	?	0%	?	-13%	-2
COCCN1Cc2ccc(NCC(C)C)nc2C(C)(C(=O)Nc2ccncc2)C1 (configuration not stated)	i	?	-13%[87.6 µM]	?	0%[87.6 µM]	-5
SMILES	Luciferase inh	HEK293 tox	SNCA expr inh	3T3 cytotox	HEK293 viab	IP6K1 inh
COc1cccc(C(=O)N2CCN(c3cc(-c4cccs4)[nH]n3)CC2)c1OC	i	?	-9%	?	8%	25
Cc1nn(-c2ccccc2[N+](=O)[O-])c(C)c1[C@@H]1C=C[C@@H](NCc2ccc(F)cc2)C1	?	100µM*	-16%[87.6 µM]	89µM*	?	27
COc1ccc2[nH]c3c(c2c1)CCNC31CCN(C(=O)C2CC=CC2)CC1	i	45µM*	8%	-20%	-7%[12.5 µM]	-3
Cc1cc(F)ccc1OC1CN(Cc2ccccc2)C1	i	?	56%[87.6 µM]	89µM*	-11%[87.6 µM]	5
Cn1ccc(NC(=O)C2(C)CCc3cnc(NCc4ccccc4)nc32)n1 (configuration not stated)	i	?	-1%[87.6 µM]	20µM*	-7%[87.6 µM]	-3
CCOC(=O)[C@H]1[C@@H](O)C(=O)N(Cc2ccccc2)C12CCN(C(=O)OCC)CC2	·	i	·	?	·	14
Fc1cccc(-c2cnc([C@@H]3COCCN3Cc3ccc(Cl)cc3)[nH]2)c1	i	79µM*	?	?	-19%[87.6 µM]	11
COc1ccc(OCC(=O)N2CCC(c3nc4ccccc4s3)CC2)cc1	·	·	15%	·	-11%	-7
CC(=O)Nc1ccc(-c2ccc(=O)n3c2[C@@H]2C[C@@H](CN(C(=O)Nc4cccc(C#N)c4)C2)C3)cc1	i	32µM*	-6%	3%	-17%	2
O=C(N[C@H]1CCN2C(=O)c3cc(-c4ccc5c(c4)OCO5)ccc3NC(=O)[C@H]12)c1cccc(F)c1	i	?	14%	79µM*	-19%	-1
Cc1cccc(C(=O)Nc2cccc(-c3ccc(N4CCN(C)CC4)nn3)c2)c1	32µM*	?	29%	40µM*	-5%	-4
O=C(NCc1cccc(F)c1)c1nc2cccnc2n(Cc2ccccc2)c1=O	·	?	-10%	?	3%	15
O=C1CCN(CC(O)COc2ccccc2)c2ccccc2CN1C1CC1 (configuration not stated)	·	40µM*	·	?	·	10
O=c1cc(N2CCOCC2)oc2c(-c3ccncc3)nccc12	i	?	-8%[87.6 µM]	22µM*	-1%[87.6 µM]	-5
COCCCn1c(=O)c(C(=O)N2CCCC2)nc2cccnc21	·	-1%[172 µM]	-5%[87.6 µM]	-14%[138 µM]	0%[87.6 µM]	19
